From ChEMBL document CHEMBL4513216, “Probing the Open Global Health Chemical Diversity Library for Multistage-Active Starting Points for Next-Generation Antimalarials” (ACS Infect Dis, 2020) come the findings set out here.

About 8,600 (12%) of roughly 69,000 compounds showed an effect of 50% or more. Many of the other results were omitted from the sample, so strong results are more common in it than they were.

For the assay, the system named is Plasmodium berghei. Put plainly: Screen against P. berghei liver stage (PbLuc), transformed with Luciferase, at 10uM. The note with it: tested at 10 uM. The assay is classed as functional, HepG2.
Take `O=C(CC1CCCC1)N1CCC2(CC1)[C@H](O)C[C@@H]2O`: the INHIBITION was found to be 33.4%. For `CCc1cc(NCCCc2nc(C)no2)nc(-c2ccncc2)n1`, the INHIBITION is reported as 17.6%. Then `CCn1ncc2c1C(COCC1CC1)CN(c1ccc(C)nn1)C2` (stereo unspecified), with 86.2%; and `Cn1cc(C(=O)N2CCCC2c2noc(C3CC3)n2)c2ccccc21` (stereo unspecified), with 19.2%. Then `CNC(=O)[C@@]12CCO[C@@H]1CCN(S(=O)(=O)c1cccc(C)c1)C2`, with 38.7%. Consider `CC(C)NC(=O)CNC(=O)N1CCc2c([nH]c3ccc(Cl)cc23)C1`, for which the INHIBITION stood at -22.9%.

`Cc1ncc2c(n1)CN(CC(=O)NCCOc1ccccc1)CC2`: the INHIBITION is on record as -3.7%. On to `O=C(COc1ccc2c(c1)OCO2)NCc1ccco1`, for which the INHIBITION came to 31.135%. Then `CCc1nc2n(n1)CC(NCc1nnc(C(C)C)o1)CC2` (stereo unspecified), with 60.2%; and `CC(C)N(C)Cc1ncn2c1CN(S(=O)(=O)c1cccs1)CCC2`, with 38.5%; and `O=C(NCc1csc(Br)c1)c1cnccn1`, with -43.6%. The result for `Cn1ccnc1CN1CCCN(Cc2noc(C3CC3)n2)CC1` reads 11.2%; that for `Cc1ccc2nc(CN3CCC(O)(CN4CCCC4)CC3)cc(O)c2c1`, 69.3%; that for `c1cc(-c2n[nH]cc2-c2ccnc(N3CCCC3)n2)ccn1`, 33.7%. For the compound `Cc1nc(C(C)(C)NC(=O)Nc2ccc(C#N)cc2)no1`, the INHIBITION was determined as 79.2%. As to `c1cnn(CC2CN(c3ncnc4c3CCC4)CCO2)c1` (stereo unspecified), the INHIBITION was -7.17%.

`CCOCC1CN(C(=O)c2ccco2)Cc2cnn(C)c21` (stereo unspecified): the INHIBITION came to 18.4%. `CC(=O)N[C@@H]1CN(c2nc(CO)cs2)C[C@H]1c1ccc(C)o1`: the INHIBITION was determined as 65.6%. Then `Cc1nc(CN(C)C(=O)NC(C)c2ccc3c(c2)OCCO3)cs1` (stereo unspecified), with 31.2%.

As to `Cc1ccc(Nc2nccc(C3CN(CC(N)=O)C3)n2)nc1`, the INHIBITION was 46.6%. With `Cc1ccc(C2CSCCN2C(=O)c2ccnc(N(C)C)c2)o1` (stereo unspecified), the INHIBITION was 12.3%. Consider `COC1CCN(c2ccc(NC(=O)C3CC3)cc2C(F)(F)F)CC1`, for which the INHIBITION was 95.8%. With `Cc1cc(CN2CCN(C(c3ccccc3)c3ccccc3)CC2)no1`, the INHIBITION came to 85.4%.

For `COCCC(=O)N1CCC2(CCN(Cc3ccc(C)cc3)CC2)C1`, the INHIBITION is listed as 4.27%. With `O=C(c1ncncc1Cl)N1CCC2(CCCC2)CC1`, the INHIBITION is given as 43.1%. On to `CCN(CC(C)C#N)C(=O)CNc1ccc(C(N)=O)c(C)c1` (stereo unspecified), for which the INHIBITION was 92.5%. Then `CNC(=O)C1(c2cnccn2)CCCN1C(=O)c1c(F)cccc1F` (stereo unspecified), with 34%; and `Cc1nc(C)c(C)c(N2CCC3(CCOC3)C2)n1` (stereo unspecified), with -129%; and `CN(C)C1CCCN(C(=O)CCc2csc(N)n2)CC1` (stereo unspecified), with 33.9%. Consider `CC(=O)NCc1ccc(-n2ccnc2C)nc1`, for which the INHIBITION was determined as 57.6%.

Regarding `CNC(=O)CN1C(=O)CCC12CCCN(Cc1cccc(F)c1)C2` (stereo unspecified), the INHIBITION is recorded as 32.1%. Then `CCOCC1CN(C(=O)N2CCCC2)Cc2cnn(C)c21` (stereo unspecified), with 21.4%; and `O=C(c1ccccc1F)N1CCN(CCCn2cncn2)CC1`, with 32.3%.

For `CCN1CCN(C)C(=O)C12CCN(Cc1cccc(C)c1)CC2`, the INHIBITION was 39.5%. The result for `Cc1n[nH]c(C)c1NC(=O)CN1CCN(c2nccs2)C(C)C1` (stereo unspecified) reads 14.4%; that for `Cc1cc2nc(C(C)C)cc(NCCc3ccncc3)n2n1`, 34%.

Turning to `CN1CCN(C2CCCC2)C(CCO)C1` (stereo unspecified), the INHIBITION is recorded as 7.24%.

`Cc1cc(NC2CCN(c3ccc(F)cc3)CC2)n2nc(C)cc2n1`: the INHIBITION worked out at 8.07%. Take `COc1ccc(-c2cccc(CC3(C(=O)O)CCOCC3)c2)cc1`: the INHIBITION is given as 29.2%. In the case of `N#Cc1cccnc1N1CCN(S(=O)(=O)NCc2ccccc2)CC1`, the INHIBITION is on record as 11.5%.

Regarding `Cc1ccc(CC(=O)N2CCCCC2Cn2cccn2)cn1` (stereo unspecified), the INHIBITION came to 30.3%. The result for `COc1ccccc1C1(C(=O)N2CCCC(c3cc(C)[nH]n3)C2)CC1` (stereo unspecified) reads -14.6%; that for `O=C(CN1CCCC(c2ncc[nH]2)C1)NCC(F)(F)F` (stereo unspecified), 81.2%; that for `COC1CCN(c2ccc(F)cc2CN(C)S(C)(=O)=O)CC1`, 4.52%. Turning to `CCC1(CC)Cc2ccccc2-c2nc(NCCO)[nH]c(=O)c21`, the INHIBITION was 64%. The result for `CC(C)c1ncc2c(n1)CN(c1ncnc3[nH]ccc13)CC2` reads 63.4%. Then `Cc1cc(C(=O)NC2CCN(c3ncccc3C#N)CC2)no1`, with 5.23%; and `O=C(NCc1ccncc1)c1ccc(Cl)cc1F`, with -3.95%; and `CCn1ccc(C(=O)N2CCCC2(C)c2nc(C)cc(N(C)C)n2)n1` (stereo unspecified), with -4.51%. Take `O=C(NC1CCN(CC2CC2)C1)N1CCC(OC2CCCCC2)CC1` (stereo unspecified): the INHIBITION is given as 74%.

Turning to `CC(C)NC(=O)[C@H]1C[C@@H]2[C@@H](C1)OCCN2CC1CC1`, the INHIBITION was found to be 48.2%. For the compound `O=C(NCCN1CCCC1)c1nc2c(o1)CN(C(=O)c1cccnc1)C2`, the INHIBITION is reported as -42.8%. Consider `Cc1cccc(I)c1C(=O)NCc1ncc[nH]1`, for which the INHIBITION is recorded as 8.08%. With `CC1CCN(CCNC(=O)c2ccn(-c3ccc(F)cc3)n2)CC1`, the INHIBITION worked out at -43.5%. The result for `CN(CC1CC1)c1ccc2ccc(C(=O)NC3CCCCC3)cn12` reads 0.112%; that for `CC(C)c1nccn1C1CCCN(C(=O)c2cc(C(N)=O)cs2)C1` (stereo unspecified), 35.3%; that for `Cc1nn(C)c(=O)c2nn(-c3cccc(Cl)c3)c(C)c12`, 37.2%. `O=C(c1ccco1)N1CCOCC2(C1)CN(c1cccnc1)C(=O)CO2` (stereo unspecified): the INHIBITION was 3.58%.

`COCCN1CCC2(CC1)CC1(CCN(S(C)(=O)=O)CC1)N(C)C2=O`: the INHIBITION is recorded as 40.8%. `NCCn1nc(C2CCN(Cc3ccccc3)C2)c2nccnc21` (stereo unspecified): the INHIBITION is listed as 60.5%. The result for `COc1cc(CNc2cnn(C(C)(C)C)c(=O)c2Cl)ccn1` reads 70.6%; that for `COCCCN1Cc2cccc(NC(=O)c3ccccc3C)c2C1`, 40.6%.

Take `Cn1cnc2c1CCN(Cc1noc(-c3ccccc3)n1)C2`: the INHIBITION is reported as 43.7%.

On to `NS(=O)(=O)CCCNC(=O)C1(c2cccc(Cl)c2)CC1`, for which the INHIBITION came to 11.8%. Then `O=C1Nc2ccccc2CC12CCCN2Cc1cccnc1` (stereo unspecified), with -2.28%; and `CC(NS(N)(=O)=O)c1ccc(OCc2ccc(F)cc2)cc1` (stereo unspecified), with 14.6%. The result for `Cc1ccc(C(=O)NC2CCN(Cc3cccc4c3OCCO4)CC2)s1` reads 33.8%. For the compound `CC(=O)N1CCC2(CCCN2Cc2cnn(C)c2)CC1`, the INHIBITION was found to be -26%. Then `O=C(CCc1ccc(-n2cnnn2)cc1)Nc1nncs1`, with 40.6%; and `CCCN1CCC2(CC1)CN(C(=O)c1cccnc1)c1ccc(F)cc12`, with 26.7%. Then `CN(C)C[C@@H]1CN(C2CCN(c3ccccc3Cl)CC2)C[C@@H]1CO`, with 22.3%; and `O=c1cc(N2CCCC2)cnn1Cc1noc(C2CCCO2)n1` (stereo unspecified), with 47.1%; and `CNc1cc(C2CN(Cc3coc(C)n3)CCO2)nc(C)n1` (stereo unspecified), with -3.31%. For the compound `c1ccc(CCCN2CCCC2Cn2cncn2)cc1` (stereo unspecified), the INHIBITION is reported as -25.9%. Then `CC(C)(C)OC(=O)N[C@@H]1C[C@@H](O)CN(C(=O)c2cccc(F)c2)C[C@H]1O`, with 4.41%. With `Cn1cc([C@@H]2CN(S(=O)(=O)c3cccnc3)C[C@H]2N)c2ccncc21`, the INHIBITION came to -30.435%. `O=C(C1CCCC1)N1CCCC([C@@H]2C[C@H](C(F)F)n3ncnc3N2)C1` (stereo partly specified): the INHIBITION was 0.788%. Then `COCCN(C)C[C@@H]1CN(C(=O)c2c(F)ccc(OC)c2F)C[C@@H]1CO`, with 84.4%; and `CN1CC(=O)N(c2ccccc2)CC12CCN(Cc1nccn1C)C2` (stereo unspecified), with 7.31%; and `COCCN(C)C[C@@H]1CN(C(=O)c2sc3ccccc3c2C)C[C@@H]1CO`, with 17.6%. With `Cc1cc(C(=O)N2CCCC2c2c(C)nn(C)c2C)no1` (stereo unspecified), the INHIBITION came to 23.5%. Then `Cc1ccc(S(=O)(=O)N2C[C@H]3C[C@H](NC(=O)c4ccn(C)n4)[C@H]3C2)cc1`, with 38.7%. As to `CCS(=O)(=O)N1CCC(C(=O)NC(Cc2ccsc2)c2nccs2)CC1` (stereo unspecified), the INHIBITION worked out at 59%. Take `Cc1ccc(S(=O)(=O)Nc2ccc(N3CCSCC3)c(C(=O)O)c2)s1`: the INHIBITION was 43.9%. As for `O=C1CC(c2ccncc2)C2(CCN(CCO)CC2)N1` (stereo unspecified), the INHIBITION is listed as 47.8%.

For the compound `O=C1CCCc2[nH]c(=O)c(C(=O)N(Cc3ccsc3)C3CC3)cc21`, the INHIBITION is listed as 26.43%. In the case of `Cc1oc(C(=O)Nc2cccc(Cl)c2C)cc1S(N)(=O)=O`, the INHIBITION is on record as -74.6%.

In the case of `Cc1cccc(OC2(C(=O)O)CCN(C(=O)CCc3ccco3)CC2)c1`, the INHIBITION is 16.6%. For the compound `O=S(=O)(CC1CCCCO1)Nc1cc(F)ccc1-n1cccn1` (stereo unspecified), the INHIBITION was determined as 25.7%. Then `CC(Oc1ccccc1)C(=O)N1CCCN(Cc2cscn2)CC1` (stereo unspecified), with 27.25%. `CNC(=O)[C@H]1C[C@H]2OCC[C@H]2N(Cc2ccc(F)cc2)C1`: the INHIBITION is reported as 33%. `O=C(C1CCCC1)N1CCO[C@H]2[C@H](OCC3CCOCC3)CC[C@@H]21`: the INHIBITION is recorded as -26.5%. Turning to `CCNc1nc(-c2cccnc2)c(-c2ccnc(NCCO)n2)s1`, the INHIBITION was -80.5%. The result for `Cn1ccnc1CN1CCC2(CC(=O)N(c3ccsc3)C2)C1` (stereo unspecified) reads 53.2%; that for `CCOCC1CN(Cc2cccs2)Cc2nn(C)cc21` (stereo unspecified), -2.72%. The result for `c1ccc2oc(CN3CCCC3Cn3cncn3)nc2c1` (stereo unspecified) reads -4.94%; that for `CC(C)CN1C(=O)CC(N2CCN(c3ccc(F)cc3)CC2)C1=O` (stereo unspecified), 54%; that for `N#Cc1cccc(S(=O)(=O)NC(=O)C2CC(c3ccccc3)=NO2)c1` (stereo unspecified), 33.4%. Then `Cc1cc(C(=O)Nc2n[nH]c(C3CC3)n2)c2c(C)noc2n1`, with 6.83%; and `CN(C)S(=O)(=O)N1CC[C@]2(C[C@@H](OCC3CC3)CO2)C1`, with 57.1%; and `C[C@@H]1CN(C(=O)C2CCS(=O)(=O)CC2)C[C@]1(C)O`, with -7.81%. Take `Cc1ncsc1C(=O)N1CCCC(c2cc(C(F)F)n3ncnc3n2)C1` (stereo unspecified): the INHIBITION is listed as 5.11%. Take `CCNC(=O)C1CCN(c2cc(-c3ccccc3)nc3cc(C)nn23)C1` (stereo unspecified): the INHIBITION stood at 56.5%.

For `CN(C)C(=O)CN1CCC2(C1)CN(CC1CCOC1)C2` (stereo unspecified), the INHIBITION stood at 8.31%.

Turning to `COc1ccc(CCC2CCCN(C(=O)c3cnc(N)nc3C)C2)cc1` (stereo unspecified), the INHIBITION worked out at 34.9%.

For `Cc1cnc(-c2nc(O)c3c(n2)CN(C(=O)C2CCCO2)CC3)cn1` (stereo unspecified), the INHIBITION worked out at 9.05%.
